Entries with a potency or affinity are not part of this list.

The assay in a line: loss of vesicle association with mouse CD8+ T cells – mouse 2C CD8+ T cells, flow cytometry, dose response (AID 485284).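 Further: drosophila derived vesicles carrying Ld MHC with QL9 peptide plus B7-1 and ICAM-1; vesicle binding seen as anti-B7-1 PE fluorescence on CD8 gated cells.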 Conditions: 2C mouse CD8+ T cell-exosome binding; at 45 µM (top of the series). (In general: A flow cytometer gives signals particle by particle.)
As for `COC(=O)C1=C(c2ccc(F)cc2F)C[C@@H]2CC[C@H]1N2C(=O)NCCNC(C)=O`, the binding remaining, % of control stood at 107%.
Consider `Cc1sc2ncnc(NCC(C)(C)N3CCOCC3)c2c1C`, for which the binding remaining, % of control was 133%.
The result for `O=C(Nc1ccc(Cl)cc1)O/N=C(\c1ccccc1)c1ccccn1` reads 85.8%.
For `CC(C)(O)C(=O)Nc1ccc([N+](=O)[O-])c(C(F)(F)F)c1`, the binding remaining, % of control amounted to 166%.
Consider `COc1ccc2c3c1OC1[C@H](O)CCC4[C@@H](C2)N(C)CC[C@]314` (stereo partly specified), for which the binding remaining, % of control was 230%.
The result for `COC(=O)C1=C(c2c(C)noc2C)C[C@@H]2CC[C@H]1N2C(=O)NCCOc1ccccc1Cl` reads 124%.
